Experiment in all cases: universal protein binding microarray (PBM); transcription factors of Arabidopsis thaliana; high values mean tight binding
One test deals with T1, GST-ANAC092(1-176) (Arabidopsis thaliana, UniProt Q9FKA0 1-176).
T1 sequence: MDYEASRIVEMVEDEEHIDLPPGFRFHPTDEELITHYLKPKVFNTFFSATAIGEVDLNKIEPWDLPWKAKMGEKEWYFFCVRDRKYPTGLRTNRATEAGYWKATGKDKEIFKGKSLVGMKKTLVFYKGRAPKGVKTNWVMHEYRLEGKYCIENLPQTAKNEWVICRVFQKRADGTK
The note with it: protein: recombinant; tags: GST; chain copies: 2; dsDNA, one strand shown. The essentials:
(§1)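 Binding is expressed as the normalised enrichment score (E-score). Proteins carrying a GST tag, whether NAC-domain, full-length or DNA-binding-domain forms, were induced in cells, and zinc acetate was added for zinc-finger proteins. After purification on glutathione–Sepharose 4B and quantification by A280 or anti-GST western blot, each was applied in duplicate at 200 to 500 nM final to custom all-10-mer Agilent 4 × 180K arrays made double-stranded by primer extension. Gapped and ungapped 8-mers were scored.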

Another test concerns the target GST-NTL6(1-168) (Arabidopsis thaliana, UniProt Q9SCK6 1-168). The note with it: protein: recombinant; tags: GST; chain copies: 2; dsDNA, one strand shown. The essentials:
as §1

Another test deals with T2, GST-ANAC019 NAC domain (Arabidopsis thaliana, UniProt Q9C932 14-162).
T2 sequence: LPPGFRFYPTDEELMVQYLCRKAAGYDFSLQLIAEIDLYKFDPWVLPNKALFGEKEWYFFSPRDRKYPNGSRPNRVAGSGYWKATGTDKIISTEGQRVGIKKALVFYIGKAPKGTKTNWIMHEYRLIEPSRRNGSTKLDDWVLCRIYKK
The note with it: protein: recombinant; tags: GST; chain copies: 2; dsDNA, one strand shown. The procedure, abridged: as §1

In a further test the target is T3, GST-ANAC055(1-171) (Arabidopsis thaliana, UniProt Q9LDY8 1-171).
T3 sequence: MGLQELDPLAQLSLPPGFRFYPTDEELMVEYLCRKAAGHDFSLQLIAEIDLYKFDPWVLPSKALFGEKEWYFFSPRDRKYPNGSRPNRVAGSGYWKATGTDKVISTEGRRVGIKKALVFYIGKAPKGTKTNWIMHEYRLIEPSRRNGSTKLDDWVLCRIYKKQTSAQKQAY
The note with it: protein: recombinant; tags: GST; chain copies: 2; dsDNA, one strand shown. The essentials:
as §1

The next test concerns the target T4, GST-ATAF1 NAC domain (Arabidopsis thaliana, UniProt Q39013 7-158).
T4 sequence: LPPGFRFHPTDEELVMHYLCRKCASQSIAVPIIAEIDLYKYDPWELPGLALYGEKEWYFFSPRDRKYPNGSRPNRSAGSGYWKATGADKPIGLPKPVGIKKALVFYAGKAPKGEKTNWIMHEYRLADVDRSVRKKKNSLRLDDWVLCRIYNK
The note with it: protein: recombinant; tags: GST; chain copies: 2; dsDNA, one strand shown. The procedure, abridged:
as §1

Test [1] deals with T5, GST-ANAC092(1-285) full length (Arabidopsis thaliana, UniProt Q9FKA0 1-285).
T5 sequence: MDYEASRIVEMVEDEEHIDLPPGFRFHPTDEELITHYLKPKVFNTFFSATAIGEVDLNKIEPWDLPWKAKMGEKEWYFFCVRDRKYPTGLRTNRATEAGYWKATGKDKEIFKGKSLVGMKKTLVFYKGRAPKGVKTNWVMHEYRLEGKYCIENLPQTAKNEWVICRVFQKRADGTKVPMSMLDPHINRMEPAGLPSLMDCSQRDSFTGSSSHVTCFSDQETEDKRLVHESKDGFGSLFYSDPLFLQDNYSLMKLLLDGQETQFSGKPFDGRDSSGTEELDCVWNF
The note with it: protein: recombinant; tags: GST; chain copies: 2; dsDNA, one strand shown. The procedure, abridged:
as §1

The target of another test is T6, GST-NAP(1-166) (Arabidopsis thaliana, UniProt O49255 1-166).
T6 sequence: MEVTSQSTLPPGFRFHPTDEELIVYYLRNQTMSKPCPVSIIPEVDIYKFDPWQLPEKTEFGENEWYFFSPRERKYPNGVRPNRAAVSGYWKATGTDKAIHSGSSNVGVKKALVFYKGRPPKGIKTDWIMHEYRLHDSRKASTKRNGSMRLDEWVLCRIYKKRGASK
The note with it: protein: recombinant; tags: GST; chain copies: 2; dsDNA, one strand shown. The procedure, abridged:
as §1

The target in another test is T7, GST-NST2(1-184) (Arabidopsis thaliana, UniProt Q9M274 1-184).
T7 sequence: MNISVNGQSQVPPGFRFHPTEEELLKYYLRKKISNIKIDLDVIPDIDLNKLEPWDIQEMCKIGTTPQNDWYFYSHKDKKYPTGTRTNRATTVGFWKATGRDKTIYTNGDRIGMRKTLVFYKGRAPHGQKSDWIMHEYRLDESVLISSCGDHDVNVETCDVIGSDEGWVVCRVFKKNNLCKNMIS
The note with it: protein: recombinant; tags: GST; chain copies: 2; dsDNA, one strand shown. The procedure, abridged:
as §1

For the next test, the target named is T8, GST-SND1(1-203) (Arabidopsis thaliana, UniProt Q9LPI7 1-203).
T8 sequence: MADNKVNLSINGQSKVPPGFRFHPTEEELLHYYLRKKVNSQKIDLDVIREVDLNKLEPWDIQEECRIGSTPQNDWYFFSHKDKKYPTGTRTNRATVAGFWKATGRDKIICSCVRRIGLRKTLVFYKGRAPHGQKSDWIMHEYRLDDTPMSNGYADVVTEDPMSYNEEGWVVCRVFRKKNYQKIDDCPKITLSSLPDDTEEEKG
The note with it: protein: recombinant; tags: GST; chain copies: 2; dsDNA, one strand shown. The essentials: as §1

A further test has as its target T9, GST-VND3 NAC domain (Arabidopsis thaliana, UniProt Q9FH59 12-162).
T9 sequence: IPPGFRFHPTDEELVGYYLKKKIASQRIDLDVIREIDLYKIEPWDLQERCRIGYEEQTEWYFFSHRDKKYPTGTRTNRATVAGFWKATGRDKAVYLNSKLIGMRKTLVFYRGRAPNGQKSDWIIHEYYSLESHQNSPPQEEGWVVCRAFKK
The note with it: protein: recombinant; tags: GST; chain copies: 2; dsDNA, one strand shown. The procedure, abridged:
as §1

The target in the next test is T10, GST-VND7 NAC domain (Arabidopsis thaliana, UniProt Q9C8W9 9-158).
T10 sequence: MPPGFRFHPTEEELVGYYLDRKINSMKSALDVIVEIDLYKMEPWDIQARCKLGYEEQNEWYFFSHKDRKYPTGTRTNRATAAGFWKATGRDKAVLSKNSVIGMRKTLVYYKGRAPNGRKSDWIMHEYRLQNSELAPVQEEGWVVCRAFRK
The note with it: protein: recombinant; tags: GST; chain copies: 2; dsDNA, one strand shown. The procedure, abridged: as §1

The target of a further test is GST-WRKY1(266-371) (Arabidopsis thaliana, UniProt Q9SI37 266-371). The note with it: protein: recombinant; tags: GST; dsDNA, one strand shown. The essentials:
as §1

The target in a further test is T11, GST-NTL8 NAC domain (Arabidopsis thaliana, UniProt Q9XIN7 14-156).
T11 sequence: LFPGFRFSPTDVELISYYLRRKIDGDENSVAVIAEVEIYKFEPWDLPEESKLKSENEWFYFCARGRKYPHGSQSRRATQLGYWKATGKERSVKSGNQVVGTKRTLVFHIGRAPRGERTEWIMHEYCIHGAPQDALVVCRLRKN
The note with it: protein: recombinant; tags: GST; chain copies: 2; dsDNA, one strand shown. The essentials:
as §1

Chain of GST-WRKY1(266-371) (Q9SI37 266-371): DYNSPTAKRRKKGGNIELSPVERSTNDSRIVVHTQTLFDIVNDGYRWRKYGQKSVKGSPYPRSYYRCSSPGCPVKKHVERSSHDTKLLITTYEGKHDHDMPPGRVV
Chain of GST-NTL6(1-168) (Q9SCK6 1-168): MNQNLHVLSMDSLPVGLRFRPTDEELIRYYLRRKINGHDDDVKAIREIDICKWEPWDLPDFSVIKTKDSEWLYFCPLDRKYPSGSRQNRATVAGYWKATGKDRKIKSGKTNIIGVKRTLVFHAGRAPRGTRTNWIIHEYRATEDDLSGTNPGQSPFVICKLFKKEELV

Consider CACGTAAA, for which the binding signal in the test with GST-ANAC092(1-176) worked out at 0.425 E-score; with GST-NTL6(1-168) it was 0.0987 E-score; in the test with GST-ANAC019 NAC domain, 0.43 E-score; with GST-ANAC055(1-171), 0.414 E-score; with GST-ATAF1 NAC domain, 0.332 E-score; in test [1], 0.431 E-score. For the same sequence, the binding signal in the test with GST-NAP(1-166) came out at 0.35 E-score; with GST-NST2(1-184), 0.293 E-score; in the test with GST-SND1(1-203), 0.289 E-score; with GST-VND3 NAC domain, 0.414 E-score; with GST-VND7 NAC domain it was 0.346 E-score.
As for ATACGTAA, the binding signal in the test with GST-ANAC092(1-176) is 0.462 E-score; with GST-NTL6(1-168), 0.175 E-score; with GST-ANAC019 NAC domain, 0.476 E-score; with GST-ANAC055(1-171) it was 0.451 E-score; with GST-ATAF1 NAC domain it was 0.407 E-score; in test [1], 0.45 E-score. Also, the binding signal worked out at 0.461 E-score in the test with GST-NAP(1-166); 0.331 E-score in the test with GST-NST2(1-184); 0.393 E-score in the test with GST-SND1(1-203); 0.462 E-score in the test with GST-VND3 NAC domain; 0.458 E-score with GST-VND7 NAC domain.
For the sequence ATGTCAAC, the binding signal with GST-NTL6(1-168) turned out to be 0.0563 E-score; in the test with GST-ANAC055(1-171) it was 0.133 E-score; with GST-ATAF1 NAC domain, 0.127 E-score; with GST-NAP(1-166), 0.106 E-score; with GST-NST2(1-184) it was 0.0828 E-score; in the test with GST-SND1(1-203), 0.0631 E-score. The values for the binding signal with GST-VND3 NAC domain, with GST-VND7 NAC domain and in the test with GST-WRKY1(266-371) were 0.089 E-score, 0.124 E-score and 0.443 E-score, respectively.
In the case of TAAGGTCA, the binding signal with GST-NTL6(1-168) turned out to be 0.242 E-score; with GST-ATAF1 NAC domain it was 0.094 E-score; with GST-NAP(1-166), 0.14 E-score; with GST-NTL8 NAC domain, 0.0905 E-score; with GST-SND1(1-203), 0.132 E-score; in the test with GST-VND3 NAC domain, 0.223 E-score. The values for the binding signal with GST-VND7 NAC domain and with GST-WRKY1(266-371) were 0.143 E-score and 0.441 E-score, respectively.
Take AACACGCC: the binding signal came to 0.391 E-score with GST-ANAC092(1-176); 0.094 E-score with GST-NTL6(1-168); 0.238 E-score in the test with GST-ANAC019 NAC domain; 0.253 E-score with GST-ANAC055(1-171); 0.0901 E-score with GST-ATAF1 NAC domain; 0.431 E-score in test [1]. In addition, the binding signal with GST-NAP(1-166) was determined as 0.184 E-score; with GST-NST2(1-184), 0.144 E-score; with GST-SND1(1-203) it was 0.144 E-score; in the test with GST-VND3 NAC domain, 0.1 E-score; with GST-VND7 NAC domain, 0.0653 E-score.
As to AATAGCGT, the binding signal in the test with GST-ANAC092(1-176) is 0.39 E-score; with GST-ANAC055(1-171), 0.138 E-score; with GST-ATAF1 NAC domain, 0.114 E-score; in test [1], 0.412 E-score; with GST-NAP(1-166), 0.121 E-score; with GST-NST2(1-184), 0.261 E-score. Besides, the binding signal with GST-SND1(1-203) was 0.383 E-score; with GST-VND3 NAC domain it was 0.119 E-score; with GST-VND7 NAC domain, 0.191 E-score; in the test with GST-WRKY1(266-371) it was 0.0558 E-score.
In the case of ACGCAACC, the binding signal worked out at 0.483 E-score with GST-ANAC092(1-176); 0.455 E-score with GST-ANAC019 NAC domain; 0.421 E-score with GST-ANAC055(1-171); 0.428 E-score with GST-ATAF1 NAC domain; 0.492 E-score in test [1]; 0.478 E-score with GST-NAP(1-166). Moreover, the binding signal in the test with GST-NST2(1-184) turned out to be 0.434 E-score; with GST-NTL8 NAC domain, 0.146 E-score; in the test with GST-SND1(1-203) it was 0.481 E-score; with GST-VND3 NAC domain, 0.416 E-score; with GST-VND7 NAC domain it was 0.443 E-score; with GST-WRKY1(266-371), 0.107 E-score.
Turning to TGACGTAA, the binding signal with GST-ANAC092(1-176) was 0.449 E-score; with GST-ANAC019 NAC domain it was 0.368 E-score; in the test with GST-ANAC055(1-171), 0.364 E-score; with GST-ATAF1 NAC domain, 0.407 E-score; in test [1] it was 0.441 E-score; in the test with GST-NAP(1-166), 0.389 E-score. For the same sequence, the binding signal with GST-NST2(1-184) was determined as 0.385 E-score; in the test with GST-NTL8 NAC domain, 0.0784 E-score; in the test with GST-SND1(1-203) it was 0.482 E-score; with GST-VND3 NAC domain, 0.406 E-score; in the test with GST-VND7 NAC domain it was 0.392 E-score; with GST-WRKY1(266-371), 0.178 E-score.
